Measured values: PubChem BioAssay (NCI)
Compounds without any hit were thinned out: in the full panel of roughly 83,000, 20% have a hit.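 96-well plates, one dose, 48 hours. Percent growth reported; active if below 10.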 The source made the active and inactive calls.

Columns and labels:
Test in all cases: NCI-60 one-dose screen, 48 h (100 = growth as untreated, 0 = no growth, -100 = all killed)
Details in all cases: 10 µM unless noted
SK-MEL-2 melanoma = system: SK-MEL-2 melanoma
EKVX NSCLC = system: EKVX NSCLC
SN12C renal = system: SN12C renal
UO-31 renal = system: UO-31 renal
TK-10 renal = system: TK-10 renal
ACHN renal = system: ACHN renal
CAKI-1 renal = system: CAKI-1 renal
A498 renal = system: A498 renal
CCRF-CEM leukemia = system: CCRF-CEM leukemia
MOLT-4 leukemia = system: MOLT-4 leukemia
SR leukemia = system: SR leukemia
RPMI-8226 leukemia = system: RPMI-8226 leukemia
OVCAR-8 ovarian = system: OVCAR-8 ovarian
OVCAR-5 ovarian = system: OVCAR-5 ovarian
OVCAR-4 ovarian = system: OVCAR-4 ovarian
SK-OV-3 ovarian = system: SK-OV-3 ovarian
IGROV1 ovarian = system: IGROV1 ovarian
OVCAR-3 ovarian = system: OVCAR-3 ovarian
HS 578T breast = system: HS 578T breast
NCI/ADR-RES ovarian = system: NCI/ADR-RES ovarian

Measured: growth

C=C1CC[C@@H]2[C@](C)(COC(C)=O)[C@H](OC(C)=O)CC[C@@]2(C)[C@@H]1CC(Nc1ccc(S(=O)(=O)Nc2nc(C)cc(C)n2)cc1)C1=CCOC1=O (stereo not given in full)
inactive: SK-MEL-2 melanoma 88.5% | EKVX NSCLC 74.5% | SN12C renal 38.2% | UO-31 renal 71.2% | TK-10 renal 111% | ACHN renal 71.6% | CAKI-1 renal 74% | A498 renal 85.3% | MOLT-4 leukemia 24.6% | SR leukemia 22.2% | OVCAR-8 ovarian 62% | OVCAR-5 ovarian 103% | OVCAR-4 ovarian 65% | SK-OV-3 ovarian 112% | IGROV1 ovarian 81.5% | OVCAR-3 ovarian 44.8% | HS 578T breast 99.8% | NCI/ADR-RES ovarian 66.6%
active: CCRF-CEM leukemia 2.96% | RPMI-8226 leukemia 2.24%

O=C(Nc1ccc(CN2CCOCC2)cc1)c1[nH]ncc1Nc1ncnc2sccc12
active: SK-MEL-2 melanoma 2.93% | UO-31 renal 8.4% | TK-10 renal 8.06% | ACHN renal 2.49% | A498 renal -36.8% | CCRF-CEM leukemia 5.37% | MOLT-4 leukemia -2.6% | SR leukemia -4.39% | RPMI-8226 leukemia -3.98% | OVCAR-3 ovarian -15.7% | HS 578T breast -2.92% | NCI/ADR-RES ovarian 4.5%
inactive: EKVX NSCLC 13.4% | SN12C renal 10.4% | CAKI-1 renal 13.2% | OVCAR-8 ovarian 11.6% | OVCAR-5 ovarian 16.1% | OVCAR-4 ovarian 13.6% | SK-OV-3 ovarian 33% | IGROV1 ovarian 16.7%

S=c1[nH]nc(CSc2ncnc3c2c(-c2ccccc2)cn3-c2ccc(Cl)cc2)o1
inactive: SK-MEL-2 melanoma 105% | EKVX NSCLC 92% | SN12C renal 92.8% | UO-31 renal 73% | TK-10 renal 114% | ACHN renal 92.7% | CAKI-1 renal 76.2% | A498 renal 94.7% | CCRF-CEM leukemia 90.2% | MOLT-4 leukemia 98.1% | SR leukemia 105% | RPMI-8226 leukemia 98% | OVCAR-8 ovarian 97.5% | OVCAR-5 ovarian 104% | OVCAR-4 ovarian 95.4% | SK-OV-3 ovarian 78.2% | IGROV1 ovarian 92.3% | OVCAR-3 ovarian 101% | HS 578T breast 94.5% | NCI/ADR-RES ovarian 99.3%

CC1=NNC(=O)C1C (stereo not given)
inactive: SK-MEL-2 melanoma 99.8% | EKVX NSCLC 102% | SN12C renal 96.1% | UO-31 renal 88.2% | TK-10 renal 377% | ACHN renal 103% | CAKI-1 renal 81.5% | A498 renal 88.6% | CCRF-CEM leukemia 97.1% | MOLT-4 leukemia 145% | SR leukemia 121% | RPMI-8226 leukemia 73.1% | OVCAR-8 ovarian 83.3% | OVCAR-5 ovarian 122% | OVCAR-4 ovarian 128% | SK-OV-3 ovarian 101% | IGROV1 ovarian 106% | OVCAR-3 ovarian 109% | HS 578T breast 90.8% | NCI/ADR-RES ovarian 105%

CN1CCN(Cc2ccc(NC(=O)c3cncc(C#Cc4cnc(N)c5cccnc45)c3)cc2C(F)(F)F)CC1
active: SK-MEL-2 melanoma -27.1% | UO-31 renal 2.87% | ACHN renal 6.51% | CAKI-1 renal 1.93% | A498 renal -27.5% | SK-OV-3 ovarian -10.9% | IGROV1 ovarian 7.64% | HS 578T breast -2.09%
inactive: EKVX NSCLC 14.1% | SN12C renal 11.6% | TK-10 renal 50.1% | CCRF-CEM leukemia 16.9% | MOLT-4 leukemia 18.1% | SR leukemia 15.4% | RPMI-8226 leukemia 18.5% | OVCAR-8 ovarian 29.5% | OVCAR-5 ovarian 12.5% | OVCAR-4 ovarian 36.8% | OVCAR-3 ovarian 34.6% | NCI/ADR-RES ovarian 87%

O=C(O)c1ccccc1Nc1cccc(S(F)(F)(F)(F)F)c1
inactive: SK-MEL-2 melanoma 83.6% | EKVX NSCLC 99.3% | SN12C renal 96.4% | UO-31 renal 85.6% | TK-10 renal 87.8% | ACHN renal 98.4% | CAKI-1 renal 94.6% | A498 renal 95.1% | CCRF-CEM leukemia 98.4% | MOLT-4 leukemia 88.1% | SR leukemia 99.1% | RPMI-8226 leukemia 100% | OVCAR-8 ovarian 98.9% | OVCAR-5 ovarian 115% | OVCAR-4 ovarian 102% | SK-OV-3 ovarian 87.4% | IGROV1 ovarian 99.8% | OVCAR-3 ovarian 95% | HS 578T breast 99.2% | NCI/ADR-RES ovarian 106%

CC1(C)CC(C(=O)OCCCCCCCCCCC[P+](c2ccccc2)(c2ccccc2)c2ccccc2)C(C)(C)N1O (stereo not given)
inactive: ACHN renal 109% | NCI/ADR-RES ovarian 14.6%
active: SK-MEL-2 melanoma -45.8% | EKVX NSCLC -32.6% | SN12C renal -36% | UO-31 renal -74.4% | TK-10 renal -72.1% | CAKI-1 renal -57.9% | A498 renal -94.8% | CCRF-CEM leukemia -32.8% | MOLT-4 leukemia -56.9% | SR leukemia -58.4% | RPMI-8226 leukemia -43.8% | OVCAR-8 ovarian -39% | OVCAR-5 ovarian -62.9% | OVCAR-4 ovarian -31.5% | SK-OV-3 ovarian -19.5% | IGROV1 ovarian -58.7% | OVCAR-3 ovarian -95.9% | HS 578T breast -44%

CNC(=O)c1cc(Oc2ccc3nc(NC(=O)Nc4ccc(N5CCC(N(C)C)CC5)cc4)sc3c2)ccn1
active: SR leukemia 0.621%
inactive: SK-MEL-2 melanoma 117% | EKVX NSCLC 115% | SN12C renal 92.3% | UO-31 renal 87.7% | TK-10 renal 115% | ACHN renal 74.1% | CAKI-1 renal 90.1% | A498 renal 81.6% | CCRF-CEM leukemia 66.5% | MOLT-4 leukemia 61.4% | RPMI-8226 leukemia 74.2% | OVCAR-8 ovarian 89.3% | OVCAR-5 ovarian 114% | OVCAR-4 ovarian 80.7% | SK-OV-3 ovarian 102% | IGROV1 ovarian 89% | OVCAR-3 ovarian 90.1% | HS 578T breast 80.9% | NCI/ADR-RES ovarian 110%

CCCCCC(=O)Oc1ccc(/C(=C(\C)c2ccccc2)c2ccc(OCCN(CC)CC)cc2)cc1
inactive: SK-MEL-2 melanoma 87.6% | EKVX NSCLC 92.5% | SN12C renal 79.8% | UO-31 renal 48.4% | TK-10 renal 74.6% | ACHN renal 87.9% | CAKI-1 renal 99.7% | A498 renal 84.8% | CCRF-CEM leukemia 63.9% | MOLT-4 leukemia 46.1% | SR leukemia 17.7% | RPMI-8226 leukemia 46.5% | OVCAR-8 ovarian 81.9% | OVCAR-5 ovarian 87.6% | OVCAR-4 ovarian 84% | SK-OV-3 ovarian 75.2% | IGROV1 ovarian 75.9% | OVCAR-3 ovarian 86.6% | HS 578T breast 35.6% | NCI/ADR-RES ovarian 74.2%

CCCCCCCCCCCCNC(=O)[C@H]1CSC(c2ccc(OC)c(F)c2)N1 (stereo not given in full)
active: SK-MEL-2 melanoma -93.7% | EKVX NSCLC -87.4% | SN12C renal -93% | UO-31 renal -99.9% | TK-10 renal -96.3% | ACHN renal -100% | CAKI-1 renal -97.8% | A498 renal -96.3% | CCRF-CEM leukemia -42.5% | MOLT-4 leukemia -66.9% | SR leukemia -50.9% | RPMI-8226 leukemia -53.3% | OVCAR-8 ovarian -51.1% | OVCAR-5 ovarian -98.6% | OVCAR-4 ovarian -96.6% | SK-OV-3 ovarian -98.1% | IGROV1 ovarian -76% | OVCAR-3 ovarian -91.9% | HS 578T breast -49.6% | NCI/ADR-RES ovarian -60.4%

COc1cc2nc3cc([N+](=O)[O-])ccc3c(NCCCNCC(C)(C)O)c2cc1OC
active: SK-MEL-2 melanoma -47.5% | EKVX NSCLC -19.6% | SN12C renal -34.8% | UO-31 renal 1.88% | TK-10 renal -31.7% | ACHN renal 1.58% | A498 renal -82.2% | CCRF-CEM leukemia 1.71% | SR leukemia 5.93% | RPMI-8226 leukemia -9.27% | OVCAR-8 ovarian -45% | OVCAR-5 ovarian -3.65% | OVCAR-4 ovarian -37.2% | SK-OV-3 ovarian -46% | IGROV1 ovarian -18% | OVCAR-3 ovarian -60.3% | HS 578T breast -18.6%
inactive: CAKI-1 renal 18.4% | MOLT-4 leukemia 10.5% | NCI/ADR-RES ovarian 87.6%

CSc1ccc(N=C=C(c2ccccc2)c2ccccc2)cc1
inactive: SK-MEL-2 melanoma 93.5% | EKVX NSCLC 96.6% | SN12C renal 81.7% | UO-31 renal 83.5% | TK-10 renal 99.6% | ACHN renal 92.9% | CAKI-1 renal 96.9% | A498 renal 81.8% | MOLT-4 leukemia 34.7% | SR leukemia 50.7% | RPMI-8226 leukemia 88.5% | OVCAR-8 ovarian 89% | OVCAR-5 ovarian 93.2% | OVCAR-4 ovarian 110% | SK-OV-3 ovarian 90.1% | IGROV1 ovarian 95.7% | OVCAR-3 ovarian 103% | HS 578T breast 86.8% | NCI/ADR-RES ovarian 104%
active: CCRF-CEM leukemia 1.03%

COc1ccc(/C=C/C(=O)c2ccc(NC(=O)c3cc4cc5ccccc5nc4s3)cc2)cc1OC
inactive: SK-MEL-2 melanoma 103% | EKVX NSCLC 94.6% | SN12C renal 98.1% | UO-31 renal 88.5% | TK-10 renal 126% | ACHN renal 102% | CAKI-1 renal 98% | A498 renal 83.1% | CCRF-CEM leukemia 104% | MOLT-4 leukemia 114% | SR leukemia 98.6% | RPMI-8226 leukemia 99.4% | OVCAR-8 ovarian 111% | OVCAR-5 ovarian 96.8% | OVCAR-4 ovarian 97.1% | SK-OV-3 ovarian 106% | IGROV1 ovarian 81.8% | OVCAR-3 ovarian 95.5% | HS 578T breast 107% | NCI/ADR-RES ovarian 105%

CCCCOc1ccc(NC(=O)n2nc(NC(C)=O)c3cc(NC(C)=O)ccc32)cc1
inactive: SK-MEL-2 melanoma 95% | EKVX NSCLC 68.7% | SN12C renal 92.2% | UO-31 renal 80.9% | TK-10 renal 89.9% | ACHN renal 95.3% | CAKI-1 renal 89.2% | A498 renal 105% | CCRF-CEM leukemia 62.1% | MOLT-4 leukemia 52% | SR leukemia 88.4% | RPMI-8226 leukemia 76.9% | OVCAR-8 ovarian 92.5% | OVCAR-5 ovarian 114% | OVCAR-4 ovarian 106% | SK-OV-3 ovarian 117% | IGROV1 ovarian 95.3% | OVCAR-3 ovarian 98% | HS 578T breast 103% | NCI/ADR-RES ovarian 105%

CCOC(=O)c1cnc2cc(Cl)c(F)cc2c1Nc1cccc(NS(C)(=O)=O)c1
inactive: SK-MEL-2 melanoma 113% | EKVX NSCLC 90.8% | SN12C renal 100% | UO-31 renal 73.3% | TK-10 renal 124% | ACHN renal 93.5% | CAKI-1 renal 86.2% | A498 renal 78.9% | CCRF-CEM leukemia 103% | MOLT-4 leukemia 99.9% | SR leukemia 112% | RPMI-8226 leukemia 105% | OVCAR-8 ovarian 102% | OVCAR-5 ovarian 93.2% | OVCAR-4 ovarian 95.5% | SK-OV-3 ovarian 111% | IGROV1 ovarian 91% | OVCAR-3 ovarian 102% | HS 578T breast 93.7% | NCI/ADR-RES ovarian 81%
